Values joined by “and” are separate entries in the source; they are usually repeats but may differ in a detail not shown here. Equal entries are not always repeated. The campaign covered roughly 5,500 compounds. About 2,000 (36%) were called active. Not shown: some 18% with an inconclusive outcome. Rule as the data show it: active = normalized growth mostly below about 0.91 (no sharp cut-off); inconclusive = no clear call, values can overlap the other calls; inactive = mostly above about 0.92. Some of the results follow.
Experiment: chemical genetic growth profiling, strain panel (AID 1159580);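 also: tested at 20 µM; growth read once vehicle control cultures reached saturation at 30 °C; 1 = growth at the plate median or of vehicle wells; lower values mean less growth of the strain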
Settings: S. cerevisiae deletion strains, growth OD

Measured: normalized growth

COc1ccc(Cc2nccc3cc(OC)c(OC)cc23)cc1OC
inactive: locus YAL021C, strain ccr4, hits give low values 1.04 | locus YAL026C, strain drs2, hits give low values 1 | locus YAL030W, strain snc1, hits give low values 1 | locus YAL040C, strain CLN3, hits give low values 0.983 | locus YBL061C, strain skt5, hits give low values 1 | locus YBR009C, strain hhf1, hits give low values 0.995 | locus YBR021W, strain FUR4, hits give low values 1.01 | locus YBR023C, strain chs3, hits give low values 1.01 | locus YBR171W, strain sec66, hits give low values 1.01 | locus YBR229C, strain ROT2, hits give low values 1.01 | locus YBR231C, strain swc5, hits give low values 0.998 | locus YBR279W, strain paf1, hits give low values 1.01 | locus YCL011C, strain gbp2, hits give low values 1.01 | locus YCL016C, strain dcc1, hits give low values 1.01 | locus YCL029C, strain bik1, hits give low values 0.992 | locus YCL061C, strain MRC1 (second series), hits give low values 1 | locus YCL061C, strain MRC1, hits give low values 1 | locus YCL069W, strain vba3, hits give low values 1 | locus YCR088W, strain abp1, hits give low values 1.01 | locus YDL005C, strain med2, hits give low values 0.994 | locus YDL035C, strain GPR1, hits give low values 1.01 | locus YDL040C, strain nat1, hits give low values 0.998 | locus YDL074C, strain BRE1, hits give low values 1.02 | locus YDL101C, strain DUN1, hits give low values 1.01 | locus YDL134C, strain PPH21, hits give low values 1.01 | locus YDL185W, strain tfp1, hits give low values 0.992 | locus YDL192W, strain arf1, hits give low values 0.989 | locus YDR001C, strain nth1, hits give low values 0.999 | locus YDR069C, strain doa4, hits give low values 0.989 | locus YDR101C, strain arx1, hits give low values 0.996 | locus YDR137W, strain rgp1, hits give low values 1.03 | locus YDR150W, strain NUM1, hits give low values 1.02 | locus YDR159W, strain sac3, hits give low values 0.962 | locus YDR162C, strain NBP2, hits give low values 1 | locus YDR195W, strain ref2 0.981 | locus YDR297W, strain sur2, hits give low values 1 | locus YDR318W, strain mcm21, hits give low values 0.976 | locus YDR334W, strain swr1, hits give low values 1.01 | locus YDR335W, strain msn5, hits give low values 0.999 | locus YDR363W, strain ESC2, hits give low values 0.988 | locus YDR388W, hits give low values 0.993 | locus YDR392W, strain spt3, hits give low values 0.921 | locus YDR502C, strain sam2, hits give low values 0.986 | locus YEL003W, strain gim4, hits give low values 0.996 | locus YEL037C, strain rad23, hits give low values 1 | locus YEL061C, strain CIN8 (second series), hits give low values 1 | locus YEL061C, strain CIN8, hits give low values 1.01 | locus YER002W, strain NOP16, hits give low values 0.994 | locus YER015W, strain faa2, hits give low values 1 | locus YER016W, strain bim1, hits give low values 0.996 | locus YER110C, hits give low values 0.988 | locus YER111C, strain swi4, hits give low values 1.01 | locus YER155C, strain BEM2 (second series), hits give low values 0.987 | locus YER155C, strain BEM2, hits give low values 1.01 | locus YER167W, strain BCK2, hits give low values 1.01 | locus YFR010W, strain ubp6, hits give low values 0.998 | locus YGL078C, strain dbp3, hits give low values 0.99 | locus YGL086W, strain mad1, hits give low values 0.994 | locus YGL167C, strain pmr1, hits give low values 0.998 | locus YGL173C, strain kem1, hits give low values 0.999 | locus YGL227W, strain vid30, hits give low values 1 | locus YGL240W, strain doc1, hits give low values 0.967 | locus YGL248W, strain PDE1, hits give low values 1.01 | locus YGL253W, strain hxk2, hits give low values 1.01 | locus YGR078C, strain PAC10, hits give low values 0.975 | locus YGR135W, strain pre9, hits give low values 0.977 | locus YGR229C, strain SMI1, hits give low values 0.995 and 0.994 | locus YGR252W, strain gcn5, hits give low values 0.949 | locus YHR013C, strain ard1, hits give low values 1.07 | locus YHR027C, strain rpn1, hits give low values 0.998 | locus YHR030C, strain SLT2, hits give low values 1.02 and 0.98 | locus YHR079C, strain IRE1 (second series), hits give low values 0.985 | locus YHR079C, strain IRE1, hits give low values 0.972 | locus YHR094C, strain hxt1, hits give low values 0.992 | locus YHR129C, strain ARP1, hits give low values 1.02 | locus YHR142W, strain chs7, hits give low values 0.998 | locus YHR200W, strain rpn10, hits give low values 0.99 | locus YIL066C, strain RNR3, hits give low values 1.01 | locus YIL073C, strain SPO22, hits give low values 0.957 | locus YIL125W, strain kgd1, hits give low values 0.991 | locus YIR030C, strain dcg1, hits give low values 0.983 | locus YJL092W, strain hpr5, hits give low values 1 | locus YJL095W, strain BCK1 (second series), hits give low values 1 | locus YJL095W, strain BCK1, hits give low values 1.03 and 0.985 | locus YJL115W, strain asf1, hits give low values 1 | locus YJL129C, strain trk1, hits give low values 0.985 | locus YJL134W, strain LCB3, hits give low values 1.01 | locus YJL154C, strain vps35, hits give low values 1 | locus YJL164C, strain tpk1, hits give low values 0.996 | locus YJL166W, strain qcr8, hits give low values 1.01 | locus YJL168C, strain set2, hits give low values 0.995 | locus YJL187C, strain SWE1 (second series), hits give low values 1.01 | locus YJL187C, strain SWE1, hits give low values 0.996 | locus YJR043C, strain POL32, hits give low values 1.01

From PubChem BioAssay AID1159580 (chemical genetic matrix, 2015)
